Results as given in ChEMBL document CHEMBL3988442, “University of Dundee, Small-Polar-MMV Screening Library” (2021).
For some assays here: Potency and affinity values are given separately.

Assays:
Set-up in all cases: scale not given: direction of the effect not stated beside the values
[1] = molecular target: Protein translocase subunit SecA (Escherichia coli (strain K12)) (UniProt P10408); test: Assay to Identify E. coli SecA ATPase Inhibitors; type: functional; conditions: 30 µM
[2] = molecular target: T1, Ubiquitin-activating enzyme e1, putative (Leishmania donovani (strain BPK282A1)) (UniProt E9BSI1); test: Leishmania donovani Ubiquitin Activating Enzyme (LdE1); type: functional; conditions: 30 µM
T1 sequence (whole entry): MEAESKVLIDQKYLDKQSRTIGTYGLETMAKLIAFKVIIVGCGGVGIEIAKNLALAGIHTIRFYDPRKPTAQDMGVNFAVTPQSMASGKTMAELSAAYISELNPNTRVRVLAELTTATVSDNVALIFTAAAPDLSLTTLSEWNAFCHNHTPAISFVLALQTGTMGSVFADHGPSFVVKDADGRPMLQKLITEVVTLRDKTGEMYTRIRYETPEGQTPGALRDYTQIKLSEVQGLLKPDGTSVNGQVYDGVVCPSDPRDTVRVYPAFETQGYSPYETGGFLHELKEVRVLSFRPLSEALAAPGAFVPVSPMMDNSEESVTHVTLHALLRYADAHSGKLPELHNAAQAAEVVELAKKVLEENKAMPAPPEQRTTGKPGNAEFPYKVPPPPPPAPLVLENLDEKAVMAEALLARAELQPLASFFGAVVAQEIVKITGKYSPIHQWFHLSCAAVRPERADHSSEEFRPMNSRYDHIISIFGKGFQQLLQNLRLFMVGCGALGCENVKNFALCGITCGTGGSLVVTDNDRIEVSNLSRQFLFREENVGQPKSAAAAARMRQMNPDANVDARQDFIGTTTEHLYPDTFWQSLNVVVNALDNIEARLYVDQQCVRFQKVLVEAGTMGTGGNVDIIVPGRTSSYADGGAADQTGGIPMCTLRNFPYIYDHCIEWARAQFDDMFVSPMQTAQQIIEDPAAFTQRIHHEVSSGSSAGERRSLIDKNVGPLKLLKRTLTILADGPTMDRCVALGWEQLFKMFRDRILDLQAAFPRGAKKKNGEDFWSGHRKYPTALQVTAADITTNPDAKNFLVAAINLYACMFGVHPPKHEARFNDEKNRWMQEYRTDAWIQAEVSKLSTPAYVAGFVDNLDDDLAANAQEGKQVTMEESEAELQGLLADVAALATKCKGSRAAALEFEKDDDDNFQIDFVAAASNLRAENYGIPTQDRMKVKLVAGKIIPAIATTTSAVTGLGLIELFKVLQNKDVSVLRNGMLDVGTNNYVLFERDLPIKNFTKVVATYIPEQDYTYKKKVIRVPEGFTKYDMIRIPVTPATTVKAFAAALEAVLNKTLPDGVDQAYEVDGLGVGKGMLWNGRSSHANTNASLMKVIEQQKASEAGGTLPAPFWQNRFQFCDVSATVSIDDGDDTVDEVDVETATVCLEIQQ

[3] = molecular target: AMP-activated protein kinase, AMPK (Homo sapiens) (UniProt P54646+O43741+P54619+Q9UGJ0+Q9Y478+Q13131+Q9UGI9); test: AMP-dependent Kinase enzyme assay. An in vitro enzyme assay that detects ADP turnover that is directly proportional to AMPK activity. This uses naive AMPK that is activated during the assay with MK-8722; type: functional; conditions: 30 µM
[4] = molecular target: Sialic acid-binding Ig-like lectin 9 (Homo sapiens) (UniProt Q9Y336); test: Hs-Siglec9 ALPHAscreen SOP 20170721; conditions: 10 µM
[5] = test system: Trypanosoma cruzi; test: Trypanosoma cruzi phosphomannomutase and mannose-1-phosphate guanylyltransferase assay; type: functional; conditions: 10 µM
[6] = molecular target: T2, Arginase-2, mitochondrial (Homo sapiens) (UniProt P78540); test: in vitro enzyme assay to detect the production of urea directly proportional to the activity of Arginase II; type: functional; conditions: 33.3 µM; further: in the data most compounds retested in dose-response had high values
T2 sequence (whole entry): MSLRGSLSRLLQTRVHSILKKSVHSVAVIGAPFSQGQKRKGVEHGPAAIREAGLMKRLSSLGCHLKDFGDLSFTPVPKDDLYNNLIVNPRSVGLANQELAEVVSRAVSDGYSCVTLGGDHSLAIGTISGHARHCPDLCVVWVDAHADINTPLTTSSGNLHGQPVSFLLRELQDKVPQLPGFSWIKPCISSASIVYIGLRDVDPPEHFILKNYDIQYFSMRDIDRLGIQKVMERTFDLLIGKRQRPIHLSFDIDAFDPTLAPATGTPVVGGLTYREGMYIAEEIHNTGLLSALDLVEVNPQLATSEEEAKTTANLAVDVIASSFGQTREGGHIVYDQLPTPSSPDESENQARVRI

[7] = molecular target: T3, Proteasome subunit beta (Trypanosoma cruzi) (UniProt O96673); test: Trypanosoma cruzi proteasome chymotrypsin-like activity (TcProtChymo) assay.; further: in the data most compounds retested in dose-response had high values; type: functional; conditions: 9.37 µM
T3 sequence (whole entry): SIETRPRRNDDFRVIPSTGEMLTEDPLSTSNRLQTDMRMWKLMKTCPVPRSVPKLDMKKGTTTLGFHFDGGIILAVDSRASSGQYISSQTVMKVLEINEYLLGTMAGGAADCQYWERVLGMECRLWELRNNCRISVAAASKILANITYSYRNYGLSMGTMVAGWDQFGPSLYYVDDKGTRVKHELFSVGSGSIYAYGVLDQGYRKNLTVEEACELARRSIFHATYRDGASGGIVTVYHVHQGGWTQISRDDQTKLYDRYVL

[8] = organism: Homo sapiens; test: To identify inhibition of the IFN signalling (Jak-Stat) pathway via expression of an eGFP reporter gene under the control of an IFN-stimulated response element (ISRE) containing MxA promoter.; type: functional; conditions: 30 µM
[9] = molecular target: T4, Tyrosyl-tRNA synthetase, putative (Trypanosoma cruzi (strain CL Brener)) (UniProt Q4DSP6); test: Trypanosoma cruzi tyrosyl tRNA synthetase (TcYRS) _High Tyrosine SOP; type: functional; conditions: 30 µM; further: in the data most compounds retested in dose-response had high values
T4 sequence (whole entry): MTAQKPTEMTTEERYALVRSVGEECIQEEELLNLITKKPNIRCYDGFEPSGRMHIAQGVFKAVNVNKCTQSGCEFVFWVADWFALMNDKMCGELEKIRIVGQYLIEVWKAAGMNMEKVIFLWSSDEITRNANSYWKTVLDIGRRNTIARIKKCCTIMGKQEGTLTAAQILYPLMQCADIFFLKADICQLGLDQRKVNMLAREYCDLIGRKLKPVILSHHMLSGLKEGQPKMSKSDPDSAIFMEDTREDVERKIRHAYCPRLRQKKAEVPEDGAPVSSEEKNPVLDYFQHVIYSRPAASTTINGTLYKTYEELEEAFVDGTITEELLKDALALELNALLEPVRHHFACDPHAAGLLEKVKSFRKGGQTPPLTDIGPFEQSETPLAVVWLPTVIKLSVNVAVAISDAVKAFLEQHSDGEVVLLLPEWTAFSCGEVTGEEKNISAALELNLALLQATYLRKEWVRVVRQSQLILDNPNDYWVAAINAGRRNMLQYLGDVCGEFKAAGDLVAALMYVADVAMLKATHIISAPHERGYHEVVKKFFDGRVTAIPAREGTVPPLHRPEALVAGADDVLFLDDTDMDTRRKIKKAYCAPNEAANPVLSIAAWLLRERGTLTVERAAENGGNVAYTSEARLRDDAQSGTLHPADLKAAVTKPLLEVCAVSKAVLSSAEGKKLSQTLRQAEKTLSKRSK

[10] = molecular target: T4, Tyrosyl-tRNA synthetase, putative (Trypanosoma cruzi (strain CL Brener)); test: Trypanosoma cruzi tyrosyl tRNA synthetase (TcYRS) SOP; type: functional; conditions: 30 µM
[11] = molecular target: Chromo domain-containing protein 1 (Saccharomyces cerevisiae (strain ATCC 204508 / S288c) (Baker's yeast)) (UniProt P32657); test: ScCHD-1 Enzyme Inhibition Assay; type: functional; conditions: 30 µM; further: in the data most compounds retested in dose-response had high values
Sequence of Chromo domain-containing protein 1 (Saccharomyces cerevisiae (strain ATCC 204508 / S288c) (Baker's yeast)) (P32657 whole entry, the tested form may be a part): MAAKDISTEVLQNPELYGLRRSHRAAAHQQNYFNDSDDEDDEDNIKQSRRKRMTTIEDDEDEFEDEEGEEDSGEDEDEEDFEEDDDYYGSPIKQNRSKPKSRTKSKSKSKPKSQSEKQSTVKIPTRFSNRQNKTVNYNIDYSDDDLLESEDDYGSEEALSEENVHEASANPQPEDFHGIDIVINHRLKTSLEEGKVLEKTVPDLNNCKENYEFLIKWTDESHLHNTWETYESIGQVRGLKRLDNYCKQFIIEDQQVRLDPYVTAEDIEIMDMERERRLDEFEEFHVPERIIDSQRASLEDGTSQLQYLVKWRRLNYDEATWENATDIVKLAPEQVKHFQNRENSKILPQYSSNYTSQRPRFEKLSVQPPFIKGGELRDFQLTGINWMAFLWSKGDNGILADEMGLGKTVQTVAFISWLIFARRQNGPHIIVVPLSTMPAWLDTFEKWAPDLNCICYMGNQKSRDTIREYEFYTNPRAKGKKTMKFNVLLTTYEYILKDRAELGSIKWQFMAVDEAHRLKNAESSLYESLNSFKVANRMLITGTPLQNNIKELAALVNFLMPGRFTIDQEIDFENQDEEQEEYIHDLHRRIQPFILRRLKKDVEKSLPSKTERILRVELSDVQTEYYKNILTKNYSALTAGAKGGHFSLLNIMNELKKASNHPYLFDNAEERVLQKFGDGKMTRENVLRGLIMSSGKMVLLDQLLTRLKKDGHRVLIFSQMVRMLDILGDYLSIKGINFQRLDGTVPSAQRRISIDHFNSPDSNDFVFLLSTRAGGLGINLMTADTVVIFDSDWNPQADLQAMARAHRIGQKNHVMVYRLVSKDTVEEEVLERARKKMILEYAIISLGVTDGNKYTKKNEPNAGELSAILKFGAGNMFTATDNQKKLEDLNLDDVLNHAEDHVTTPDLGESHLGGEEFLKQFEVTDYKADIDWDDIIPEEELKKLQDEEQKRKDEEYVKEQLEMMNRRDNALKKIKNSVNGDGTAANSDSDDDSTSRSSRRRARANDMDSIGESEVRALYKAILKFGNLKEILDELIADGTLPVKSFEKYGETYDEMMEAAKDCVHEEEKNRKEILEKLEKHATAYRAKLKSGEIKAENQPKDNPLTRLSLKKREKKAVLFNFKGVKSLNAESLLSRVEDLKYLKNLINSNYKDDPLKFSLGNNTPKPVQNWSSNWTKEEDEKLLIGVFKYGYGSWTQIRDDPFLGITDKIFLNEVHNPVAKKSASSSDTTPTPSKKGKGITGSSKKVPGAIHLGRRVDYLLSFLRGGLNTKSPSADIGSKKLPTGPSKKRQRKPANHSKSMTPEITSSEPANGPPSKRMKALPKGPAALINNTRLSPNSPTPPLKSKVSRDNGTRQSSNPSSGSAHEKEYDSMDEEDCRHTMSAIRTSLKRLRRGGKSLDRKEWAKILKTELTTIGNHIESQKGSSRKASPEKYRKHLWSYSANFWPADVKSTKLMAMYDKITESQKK

Sequence of Sialic acid-binding Ig-like lectin 9 (Homo sapiens) (Q9Y336 whole entry): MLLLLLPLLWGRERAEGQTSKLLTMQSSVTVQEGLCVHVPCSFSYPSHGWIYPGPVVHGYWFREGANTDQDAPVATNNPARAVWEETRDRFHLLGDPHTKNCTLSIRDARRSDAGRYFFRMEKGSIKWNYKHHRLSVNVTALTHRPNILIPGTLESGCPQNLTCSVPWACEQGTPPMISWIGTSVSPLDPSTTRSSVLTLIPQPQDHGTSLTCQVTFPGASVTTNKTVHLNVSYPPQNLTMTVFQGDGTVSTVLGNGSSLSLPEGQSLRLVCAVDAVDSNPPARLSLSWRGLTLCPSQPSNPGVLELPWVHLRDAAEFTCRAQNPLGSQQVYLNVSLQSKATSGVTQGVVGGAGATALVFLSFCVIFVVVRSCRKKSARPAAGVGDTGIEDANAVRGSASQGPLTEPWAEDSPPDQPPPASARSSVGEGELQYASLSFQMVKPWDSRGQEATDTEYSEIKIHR
Sequence of Protein translocase subunit SecA (Escherichia coli (strain K12)) (P10408 whole entry): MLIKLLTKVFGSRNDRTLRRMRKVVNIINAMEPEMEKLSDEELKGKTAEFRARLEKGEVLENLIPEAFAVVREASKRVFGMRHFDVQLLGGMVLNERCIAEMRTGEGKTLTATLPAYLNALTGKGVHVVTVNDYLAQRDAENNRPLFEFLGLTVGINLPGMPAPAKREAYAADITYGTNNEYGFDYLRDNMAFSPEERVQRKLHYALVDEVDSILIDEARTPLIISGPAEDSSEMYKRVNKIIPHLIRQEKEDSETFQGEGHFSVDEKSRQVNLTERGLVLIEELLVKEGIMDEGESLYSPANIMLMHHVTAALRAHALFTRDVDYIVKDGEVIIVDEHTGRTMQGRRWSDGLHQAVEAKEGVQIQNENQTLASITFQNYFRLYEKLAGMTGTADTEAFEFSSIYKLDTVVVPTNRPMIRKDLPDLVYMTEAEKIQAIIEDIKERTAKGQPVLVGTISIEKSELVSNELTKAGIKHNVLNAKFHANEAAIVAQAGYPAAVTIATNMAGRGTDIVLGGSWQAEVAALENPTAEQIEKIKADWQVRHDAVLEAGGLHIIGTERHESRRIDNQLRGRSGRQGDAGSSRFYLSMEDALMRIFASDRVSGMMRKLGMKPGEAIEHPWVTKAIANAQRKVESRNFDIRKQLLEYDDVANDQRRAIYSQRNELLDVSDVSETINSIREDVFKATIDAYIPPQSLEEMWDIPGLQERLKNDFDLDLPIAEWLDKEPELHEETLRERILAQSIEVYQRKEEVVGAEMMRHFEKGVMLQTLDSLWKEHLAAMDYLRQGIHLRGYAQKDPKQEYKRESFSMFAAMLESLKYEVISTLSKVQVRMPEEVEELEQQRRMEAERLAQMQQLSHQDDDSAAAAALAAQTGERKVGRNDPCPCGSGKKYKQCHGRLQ

Structure (SMILES) | Percent Effect [1] | Percent Effect [2] | Percent Effect [3] | Percent Effect [4] | Percent Effect [5] | Percent Effect [6] | Percent Effect [7] | Percent Effect [8] | Percent Effect [9] | Percent Effect [10] | Percent Effect [11]
CC(=O)N1CCCC1c1cccc(Cc2ccc(F)cc2)n1 (configuration not stated) | -4.97% | 5.33% | 10.8% | 3.6% | 5.91% | -0.233% | 5.37% | 15.6% | 4.25% | 8.97% | 1.18%
c1cnc(NCc2ncn3c2CN(Cc2cccnc2)CCC3)nc1 | -0.478% | 2.7% | 0.693% | -4.85% | -2.15% | 1.25% | 8.03% | 2.98% | 8.91% | 8.54% | -0.718%
O=C1c2cnc(N3CCOCC3)nc2CN1c1ccc2c(c1)OCO2 | -4.88% | 7.79% | 1.53% | 6.09% | 2.26% | -5.52% | 14.5% | -11.1% | 9.68% | 21% | 0.201%
Cc1n[nH]c(C(=O)NCc2ccnc(OCC(F)(F)F)c2)c1Br | -4.7% | 23.7% | -2.47% | 1.14% | 8.08% | -0.383% | 18.4% | 5.22% | 6.37% | 24.4% | -11.1%
COCC(=O)N(C)Cc1ccc(Cl)c(Cl)c1 | -4.08% | -2.63% | 8.5% | 7.96% | -3.21% | -5.92% | 21.2% | 10.7% | 0% | 2.6% | -8.73%
CN1CCCC(Cc2cncc(C(=O)NCC3CC3)c2)C1 (configuration not stated) | -4.88% | 1.35% | 8.98% | 0.654% | 0.79% | -2.09% | 4.68% | 7.04% | 5.38% | 11.7% | -7.98%
O=C(O)[C@@H]1CN(C(=O)c2cc(C3CC3)n[nH]2)C[C@H]1c1cccc(F)c1 | -3.18% | 16.4% | -3.35% | 7.52% | 2.98% | -7.58% | 14.5% | -4.38% | 3.12% | 21% | -6.55%
CNC(=O)[C@H]1C[C@@H]2CN(C(=O)Nc3ccc(F)cc3)C[C@H]1O2 | -1.87% | 13% | 7.85% | 4.28% | 1.28% | 9.68% | 9.05% | 18.3% | 7.41% | 16.7% | -7.08%
c1cc(CNCC2OCCc3cn(CC4CCOCC4)nc32)ccn1 (configuration not stated) | -0.867% | -37.8% | 1.52% | -8.34% | 1.86% | 4.78% | 29% | 18.1% | 6.49% | 17.9% | 1.56%
CNc1cc(C)nc(C2CN(Cc3ccc(C)nc3)CCO2)c1 (configuration not stated) | -2.49% | 4.05% | 9.63% | -3.85% | -1.19% | -0.696% | 4.84% | 0.717% | 3.23% | 3.9% | -10.8%
O=C(CCCc1nnc(-c2ccccc2)o1)N1CCN(CCO)CC1 | 0.944% | 5.06% | -13.1% | 8.28% | -2.36% | 5.7% | 12.2% | 0.191% | 2.46% | 8.86% | -6.47%
CC[C@H](C)[C@H](NC(=O)Cc1csc(-c2cccc(Cl)c2)n1)C(=O)O | -3.85% | 9.33% | 11.6% | 11.9% | 0.982% | -4.75% | 12.6% | -8.02% | 4.23% | 7.69% | -5.96%
Cc1nn(C)c2c(NCc3ccccc3F)nc(C3CC3)nc12 | -4.24% | 13% | 15.3% | 12.8% | 9.14% | -63.5% | 20.6% | 38.1% | -3.23% | 13.6% | -3.61%
CC(C)c1noc(CN(Cc2cccs2)C2CC2)n1 | -4.69% | -5.2% | 7.3% | 44.2% | -5.61% | 4.14% | 5.16% | 18.1% | -4.3% | -8.64% | 2.56%
Cc1noc(C)c1CN1CCc2nn(C(C)C)c(=O)cc2C1 | -9.42% | 13.2% | -66% | 20.3% | 9.8% | 5.04% | 12.9% | -9.45% | 5.42% | 16.1% | -9.78%
O=S(=O)(Nc1cnn(C2CCOCC2)c1)c1ccc2c(c1)CCO2 | -1.97% | -2.6% | -19.5% | 5.92% | -0.296% | -9.68% | 12% | 13% | 1.06% | -1.28% | -7.66%
Cc1noc(C)c1CCC(=O)NC(C)c1nnc2n1CCC2 (configuration not stated) | -2.15% | 16.2% | 5.84% | 17.7% | 6.35% | 5.71% | 5.24% | 3.14% | 2.15% | 13.6% | -4.65%
CN(CCO)Cc1nnc(C2CCN(C(=O)c3cccnc3)CC2)n1C | -3.37% | 16% | -6.42% | 14.9% | 5.75% | 4.69% | 6.97% | 4.06% | 6.01% | 16.1% | -7.14%
COc1ccc(COCC(O)CNC(=O)c2cnc(C)cn2)cc1 (configuration not stated) | -3.92% | -8.86% | 0.227% | 0.611% | 0.308% | -1.94% | 10.1% | 7.75% | 4.17% | 10.1% | -25.8%
O=C(CCc1ccccc1F)NS(=O)(=O)c1ccc2c(c1)OCCCO2 | -6.43% | 11.4% | 2.28% | 1.9% | -0.923% | -4.95% | 9.09% | 6.8% | 2.08% | 12.7% | -20.4%
CC(C)c1nc(CN(C)C2CCN(Cc3nc(C4CC4)no3)C2)no1 (configuration not stated) | 4.92% | 11% | -9.72% | 4.44% | -8.42% | 1.36% | 18.8% | 22.3% | 3.23% | 10% | -6.06%
COc1c(C2CCCN2C(=O)c2cc(Cl)c[nH]2)c(C)nn1C (configuration not stated) | -5.79% | 5.41% | 4.66% | -0.555% | -0.781% | 2.08% | 4.31% | -1.4% | 9.9% | -3.66% | -3.93%
